Bioassay records: PubChem, several laboratories
TIM10 inh: inhibits growth of TIM10 yeast strain; inhibition, % at 10 µM; 1.4% of 330,000 active; S. cerevisiae TIM10 strain growth, BacTiter-Glo luminescence, 24 h; AID 463195;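 active = inhibition of 40% or more at the single tested concentration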;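 note: wild-type TIM10 isogenic control strain grown at permissive 25 °C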
NLRP3 yeast inh: NALP3 inhibition in yeast. Yeast reconstituted NLRP3/ASC/caspase-1, beta-gal luminescence, 24 h. inhibition, % at 10 µM. 0.39% of 330,000 active. AID 2825;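 active = inhibition of 50% or more; inactive = inhibition below 50%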;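 note: plate controls were induced DMSO wells for no effect and uninduced yeast grown without galactose for full effect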
tim10-1 inh: tim10-1 yeast growth inhibition. S. cerevisiae tim10-1 ts strain growth, BacTiter-Glo, 24 h. inhibition, % at 20 µM. 2.2% of 330,000 active;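 active = inhibition of at least 40%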;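 note: mutant grown at 25 °C; 0% = DMSO wells with yeast and 100% = wells holding no yeast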
V-ATPase pH: yeast V-ATPase proton transport regulation by pHLuorin; S. cerevisiae, pHLuorin cytosolic pH fluorescence; response, % at 10 µM; 0.37% of 350,000 active; AID 504577; in the data active = response mostly above about 7.3%, no sharp cut-off; inactive = mostly below about 5.4%; note: actives read high
tim23-1 inh: tim23-1 yeast growth inhibition. S. cerevisiae tim23-1 growth, BacTiter-Glo luminescence, 24 h. inhibition, % at 20 µM. 1.3% of 330,000 active;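 active = growth inhibition of the mutant yeast at or above 50%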;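 note: temperature-sensitive mutant grown at 25 °C; plate controls were DMSO-treated mutant yeast for no effect and medium wells lacking yeast for full effect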
NALP1 inh: NALP1 inhibition; inhibition, % at 10 µM; S. cerevisiae NALP1/ASC/caspase-1 growth, X-gal OD620, 72 h; 0.61% of 280,000 active; in the data active = inhibition mostly above about 24%, no sharp cut-off; inactive = mostly below about 32%
TIM10 conf: confirmation of TIM10 yeast growth inhibitors. shares compounds with TIM10 inh. S. cerevisiae tim10 strain growth, BacTiter-Glo luminescence, 24 h. inhibition, % at 10 µM. 63% of 4,600 active. AID 463215;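 active = inhibition of yeast growth at or above a set limit in either of two replicates at 10 µM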;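 note: this counterscreen used the strain with wild-type TIM10; 0% = yeast with DMSO and 100% = medium wells lacking yeast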
Numbers without * were called inactive. This is a sample that favours compounds with a hit; in the whole collection about 4.2% have one here.

CCCCCCNC(=O)c1c(O)c2cccc3c2n(c1=O)CCC3 was read as TIM10 inh -3, NLRP3 yeast inh 17, tim10-1 inh -18, V-ATPase pH -6, tim23-1 inh -28 and NALP1 inh -3.
Cc1noc(NS(=O)(=O)c2ccc(NC(=O)C(C)C)cc2)c1C was read as TIM10 inh -8, NLRP3 yeast inh 21, tim10-1 inh -14, V-ATPase pH 5, tim23-1 inh 9 and NALP1 inh 13.
For CC(C)Cn1c(=O)c2sccc2n2c(CCCC(=O)NC3CCN(Cc4ccccc4)CC3)nnc12 the results were TIM10 inh 6, NLRP3 yeast inh 13, tim10-1 inh -24, V-ATPase pH -4, tim23-1 inh -6 and NALP1 inh 3.
Screening CCC(=O)Nc1ccc2c(c1)C(=O)c1ccccc1C2=O returned TIM10 inh 42*, NLRP3 yeast inh 31, tim10-1 inh 35, V-ATPase pH -1, tim23-1 inh 36, NALP1 inh -12 and TIM10 conf 28.
Screening Cc1ccc(O)c(-c2cc(-c3ccccc3[N+](=O)[O-])[nH]n2)c1 returned TIM10 inh 42*, NLRP3 yeast inh 27, tim10-1 inh 28, V-ATPase pH 1, tim23-1 inh 47, NALP1 inh 22 and TIM10 conf 4.
For O=C(COc1cccc(NC(=O)c2ccccc2)c1)c1ccc(F)cc1 the results were TIM10 inh 42*, NLRP3 yeast inh 17, tim10-1 inh -5, V-ATPase pH 1, tim23-1 inh 8, NALP1 inh 19 and TIM10 conf 34*.
`CN(c1ccc(OCC(=O)N2CCOCC2)cc1)S(=O)(=O)c1ccc(Cl)cc1` gave TIM10 inh -2, NLRP3 yeast inh 5, tim10-1 inh -3, V-ATPase pH 0, tim23-1 inh 3 and NALP1 inh 14.
`CCOc1ccccc1NC(=O)CCCn1cc([N+](=O)[O-])cn1` gave TIM10 inh -16, NLRP3 yeast inh 7, tim10-1 inh 17, V-ATPase pH 0, tim23-1 inh 13 and NALP1 inh 11.
Screening Cc1nc(-c2ccc(NC(=O)c3ccccc3C)cc2)cs1 returned V-ATPase pH -6 and NALP1 inh 6.
Screening CCOc1cc(C2NC(=O)NC(c3ccccc3)=C2C(=O)c2ccccc2)c(Br)cc1OCC(=O)O (stereo not drawn) returned TIM10 inh 12, NLRP3 yeast inh -39, tim10-1 inh 4, V-ATPase pH 3, tim23-1 inh 15 and NALP1 inh -16.
`Cc1ccc(N2CC(O)=C(c3nc4ccccc4c(=O)[nH]3)C2=N)cc1C` gave TIM10 inh 47*, NLRP3 yeast inh 40, tim10-1 inh 13, V-ATPase pH 5, tim23-1 inh 46, NALP1 inh -4 and TIM10 conf 21.
Screening COc1cc(C(=O)Nc2ccncc2)cc(OC)c1OC returned TIM10 inh -1, NLRP3 yeast inh 13, tim10-1 inh 2, V-ATPase pH 1, tim23-1 inh -1 and NALP1 inh 4.
`COc1ccc(NC(=O)c2cc3c(-c4ccc(OC)c(OC)c4)nn(C)c3s2)cc1OC` gave TIM10 inh 40*, NLRP3 yeast inh 12, tim10-1 inh 34, V-ATPase pH -1, tim23-1 inh 35, NALP1 inh 16 and TIM10 conf 27*.
For COc1cc(NC(=O)c2cccs2)ccc1NC(=O)c1ccco1 the results were TIM10 inh 47*, NLRP3 yeast inh 26, tim10-1 inh 9, V-ATPase pH 0, tim23-1 inh 26, NALP1 inh 13 and TIM10 conf -2.
S=C(NCC1CCCCC1)Nc1ccc(Oc2ccccc2)cc1 was read as TIM10 inh 54*, NLRP3 yeast inh 30, tim10-1 inh 40, V-ATPase pH 0, tim23-1 inh 23, NALP1 inh 24 and TIM10 conf 30*.
For CC(C)c1ccc(S(=O)(=O)N2CCN(C(=O)C3=COCCO3)CC2)cc1 the results were TIM10 inh 97*, NLRP3 yeast inh 38, tim10-1 inh 5, V-ATPase pH 1, tim23-1 inh 10 and TIM10 conf 1.
COc1ccccc1C(=O)NCC(=O)OCC(=O)Nc1ccc2[nH]c(=O)[nH]c2c1 was read as TIM10 inh -33, NLRP3 yeast inh -3, tim10-1 inh -34, V-ATPase pH -3 and tim23-1 inh -32.
Screening Clc1ccc(CN=C2Nc3ccccc3CS2)cc1 returned TIM10 inh 41*, NLRP3 yeast inh 22, tim10-1 inh 36, V-ATPase pH 5, tim23-1 inh 36, NALP1 inh 11 and TIM10 conf 32*.
Screening O=C(Nc1cccc(S(=O)(=O)N2CCCC2)c1)c1ccco1 returned TIM10 inh 3, NLRP3 yeast inh -12, tim10-1 inh 14, V-ATPase pH -2 and tim23-1 inh 23.
Screening CN(C(=O)CSc1cc(Cl)ccc1Cl)C1CCS(=O)(=O)C1 (stereo not drawn) returned TIM10 inh 4, NLRP3 yeast inh -10, tim10-1 inh 10, V-ATPase pH -2 and tim23-1 inh 7.
For CC(C)Oc1ccc(C(=O)Nc2ccc(N(C)C)cc2)cc1 the results were TIM10 inh 50*, NLRP3 yeast inh 27, tim10-1 inh 15, V-ATPase pH 3, tim23-1 inh 24, NALP1 inh 32 and TIM10 conf -22.
Screening Cc1cccc(NC(=S)N/N=C/C(C)c2ccccc2)c1C (stereo not drawn) returned TIM10 inh 41*, NLRP3 yeast inh 15, tim10-1 inh 31, V-ATPase pH 4, tim23-1 inh 20, NALP1 inh 0 and TIM10 conf 36*.
`CCOc1ccc(C(=O)O/N=C(\N)c2ccccn2)cc1` gave TIM10 inh 42*, NLRP3 yeast inh 34, tim10-1 inh 38, V-ATPase pH -3, tim23-1 inh 38, NALP1 inh 22 and TIM10 conf 36*.
`Nc1c2ccccc2nc2ccccc12` gave TIM10 inh 7, NLRP3 yeast inh -9, tim10-1 inh -14, V-ATPase pH 0, tim23-1 inh 12 and NALP1 inh -10.
Screening CCCC(=O)NC(c1ccccc1OC)c1ccc2cccnc2c1O (stereo not drawn) returned TIM10 inh -21, NLRP3 yeast inh -6, tim10-1 inh 18, V-ATPase pH -1, tim23-1 inh 27 and NALP1 inh 1.
Screening CCCCN(C(=O)c1cc(S(=O)(=O)N2CCCCCC2)ccc1OC)c1ccccc1 returned TIM10 inh 16, NLRP3 yeast inh 12, tim10-1 inh 37, V-ATPase pH -3 and tim23-1 inh 43.
For Nc1ccc(C(=O)N/N=C/c2cn(Cc3cccc(F)c3)c3ccccc23)cc1 the results were TIM10 inh 6, NLRP3 yeast inh 27, tim10-1 inh -10, V-ATPase pH 2, tim23-1 inh 13 and NALP1 inh 8.
